Measured values published in PubChem BioAssay (NCI).
The panel holds about 79,000 compounds, 15% with a hit somewhere; the sample as a whole holds those more often. The source made the active and inactive calls. Cut-off read from the data, not from the text of the source: active = growth inhibition above about 70%; inactive = the rest.

Key:
[1] = NCI Yeast Anticancer Drug Screen. Data for the rad52 strain (AID 147);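 note: 0% = growth of vehicle-treated control cultures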; details: S. cerevisiae rad52 mutant growth inhibition, stronger effect = higher value
Method in brief: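 Inhibition of yeast growth, referenced to vehicle controls, was the measured output for a strain with defective DNA damage repair.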

[2] = NCI Yeast Anticancer Drug Screen. Data for the rad50EPP+ strain (AID 151);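 note: 0% = growth of vehicle-treated control cultures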; details: S. cerevisiae rad50 mutant strain, stronger effect = higher value
Method in brief: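 Genetically defined yeast (rad50EPP+, DNA damage repair alteration) is grown with compound, and inhibition of growth is expressed relative to vehicle-treated controls.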

[3] = NCI Yeast Anticancer Drug Screen. Data for the mgt1 strain (AID 153); details: S. cerevisiae mgt1 mutant growth inhibition, stronger effect = higher value
Method in brief: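 In the mgt1 strain, test compounds were added and growth inhibition was determined relative to vehicle-treated controls.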

[4] = NCI Yeast Anticancer Drug Screen. Data for the rad50 strain (AID 155);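 note: 0% = growth of vehicle-only cultures of the same strain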; details: S. cerevisiae rad50 strain growth inhibition, stronger effect = higher value
Method in brief: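 Genetically altered yeast (DNA repair pathway); compound treatment; growth inhibition vs vehicle ctrl.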

[5] = NCI Yeast Anticancer Drug Screen. Data for the mec2-1 strain (AID 157); details: S. cerevisiae mec2-1 strain, stronger effect = higher value
Method in brief: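 Each compound was tested on mec2-1 yeast, a strain altered in DNA damage repair or cell cycle control. Growth inhibition is reported relative to vehicle.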

[6] = NCI Yeast Anticancer Drug Screen. Data for the rad14 strain (AID 159);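 note: 0% = growth of vehicle-treated control cultures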; details: S. cerevisiae rad14 strain growth inhibition, stronger effect = higher value
Method in brief: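 Test compounds were applied to a repair-deficient yeast strain. Its growth was then compared with that of cultures given vehicle alone, and inhibition was expressed relative to those controls.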

[7] = NCI Yeast Anticancer Drug Screen. Data for the sgs1 mgt1 strain (AID 161);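 note: 0% = growth of cultures given vehicle only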; details: S. cerevisiae sgs1 mgt1 strain, stronger effect = higher value
Method in brief: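 Inhibition of yeast growth, normalised to vehicle-treated controls, is reported for a strain bearing genetic alterations in DNA damage repair.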

[8] = NCI Yeast Anticancer Drug Screen. Data for the CLN2oe strain (AID 163);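 note: 0% = growth of vehicle-only control cultures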; details: S. cerevisiae CLN2oe strain, stronger effect = higher value
Method in brief: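 First, the altered yeast strain was treated with each compound; second, its growth was measured; finally, inhibition was derived by comparison with vehicle controls.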

[9] = NCI Yeast Anticancer Drug Screen. Data for the cln2 rad14 strain (AID 165);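 note: 0% = growth equal to vehicle treated cultures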; details: S. cerevisiae cln2 rad14 strain, stronger effect = higher value
Method in brief: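 Test compounds were added to cln2 rad14 yeast cultures; inhibition of growth was then determined by comparison with vehicle treatment.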

[10] = NCI Yeast Anticancer Drug Screen. Data for the bub3 strain (AID 167); details: S. cerevisiae bub3 mutant strain, stronger effect = higher value
Method in brief: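 Yeast carrying a defined mutation is treated with each compound, and growth is compared with that of vehicle-exposed cells to give inhibition.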

[11] = NCI Yeast Anticancer Drug Screen. Data for the wt2 strain (AID 169);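 note: 0% = growth of vehicle-treated yeast cultures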; details: S. cerevisiae wt2 strain growth inhibition, stronger effect = higher value
Method in brief: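 The panel's yeast strains carry defined changes in DNA repair or cell cycle genes. Each strain is grown with compound, and growth loss is scored relative to vehicle.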

[12] = NCI Yeast Anticancer Drug Screen. Data for the mlh1 strain (AID 171);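 note: 0% = growth of vehicle-treated control cultures of the same strain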; details: S. cerevisiae mlh1 strain growth inhibition, stronger effect = higher value
Method in brief: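 Inhibition values reflect reduced yeast growth in the presence of compound, referenced to vehicle controls, using a strain chosen for its alteration in DNA repair or cell cycle control.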

[13] = NCI Yeast Anticancer Drug Screen. Data for the sgs1 strain (AID 173);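 note: 0% = growth of vehicle-only control cultures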; details: S. cerevisiae sgs1 mutant, stronger effect = higher value
Method in brief: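 Vehicle-treated cultures served as reference for growth inhibition of a yeast strain altered in DNA damage repair or cell cycle control after compound exposure.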

[14] = NCI Yeast Anticancer Drug Screen. Data for the mlh1 rad18 strain (AID 175); details: S. cerevisiae mlh1 rad18 strain growth inhibition, stronger effect = higher value
Method in brief: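 Inhibition values reflect reduced growth of mutant yeast versus vehicle-treated controls following compound exposure; the mutations affect DNA damage repair.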

[15] = at 5.0 µM (retest, dose inferred, filed as 0.5)
[16] = at 50.0 µM (retest, dose inferred, filed as 5.0)

Measured: growth inhibition

CC(=O)Cc1ccc[cH-]1.[Fe+2].c1cc[cH-]c1
active: [4]; at 50.0 µM 96.2% | [7]; at 50.0 µM 86.8% | [10]; at 50.0 µM 72.5% | [14]; at 50.0 µM 92.7%
inactive: [1]; at 1.2 µM 5% | [1]; at 3.7 µM 7% | [1]; at 11.0 µM 9% | [1]; at 33.0 µM 18% | [1]; at 100.0 µM 46% | [2]; at 1.2 µM 3% | [2]; at 3.7 µM 4% | [2]; at 11.0 µM 8% | [2]; at 33.0 µM 15% | [2]; at 100.0 µM 13% | [3]; at 1.2 µM 8% | [3]; at 3.7 µM 11% | [3]; at 11.0 µM 21% | [3]; at 33.0 µM 11% | [3]; at 100.0 µM 20% | [4]; at 1.2 µM 12% | [4]; at 3.7 µM 24% | [4]; [15] -14% | [4]; at 11.0 µM 22% | [4]; at 33.0 µM 22% | [4]; [16] 8% | [4]; at 100.0 µM 62% | [5]; at 1.2 µM -5% | [5]; at 3.7 µM -5% | [5]; [15] -6% | [5]; at 11.0 µM -1% | [5]; at 33.0 µM 12% | [5]; [16] -12% | [5]; at 50.0 µM 60.6% | [5]; at 100.0 µM 18% | [6]; at 1.2 µM 0% | [6]; at 3.7 µM -5% | [6]; at 11.0 µM 13% | [6]; at 33.0 µM 34% | [6]; at 100.0 µM 49% | [7]; [15] -4% | [7]; [16] 12% | [8]; at 1.2 µM 4% | [8]; at 3.7 µM 5% | [8]; at 11.0 µM 17% | [8]; at 33.0 µM 23% | [8]; at 100.0 µM 23% | [9]; [15] -7% | [9]; [16] 7% | [9]; at 50.0 µM 40.5% | [10]; at 1.2 µM -4% | [10]; at 3.7 µM -10% | [10]; [15] -4% | [10]; at 11.0 µM 7% | [10]; at 33.0 µM 13% | [10]; [16] 15% | [10]; at 100.0 µM 21% | [11]; at 1.2 µM 2% | [11]; at 3.7 µM 5% | [11]; at 11.0 µM 13% | [11]; at 33.0 µM 17% | [11]; at 100.0 µM 32% | [12]; at 1.2 µM -1% | [12]; at 3.7 µM -3% | [12]; at 11.0 µM -2% | [12]; at 33.0 µM 7% | [12]; at 100.0 µM 29% | [13]; at 1.2 µM 0% | [13]; at 3.7 µM 0% | [13]; at 11.0 µM 9% | [13]; at 33.0 µM 23% | [13]; at 100.0 µM 46% | [14]; [15] 3% | [14]; [16] 68%
